Test in all cases: NCI-60 one-dose screen, 48 h (100 = growth as untreated, 0 = no growth, -100 = all killed)
What all share (settings): 10 µM

Assay [1] concerns K-562 leukemia.
The subject of assay [2] is MALME-3M melanoma.
Assay [3] relates to MDA-MB-231 breast.
Assay [4] deals with RXF 393 renal.
Assay [5] deals with SF-268 CNS.
Assay [6] has as its system SF-295 CNS.
In assay [7] the test system is SF-539 CNS.
In assay [8] the test system is UACC-257 melanoma.
The test system of assay [9] is M14 melanoma.
For assay [10], the system named is HCT-15 colon.

About 83,000 compounds went through this panel and 20% of them were active in at least one assay; those are over-represented in the sample as a whole.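 Single-concentration screen, 48 h exposure, 96-well plates. Endpoint: percent growth. Below 10 = active.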 A number with no mark means an inactive call. The source made the active and inactive calls.

Turning to `O=[N+]([O-])c1ccc(Oc2cc(Cl)c(Cl)cc2Cl)c(C(F)(F)F)c1`, the growth was 93.8% in assay [1]; 107% in [2]; 96.4% in [3]; 96.4% in assay [4]; 101% in assay [5]; 91.7% in assay [6]. Besides, the growth in assay [7] is 95.3%; in [8], 100%; in assay [9] it was 101%; in assay [10], 92.2%.
Regarding `CS(=O)(=O)Nc1ccc(Nc2c3ccccc3nc3cc([N+](=O)[O-])ccc23)cc1`, the growth in assay [1] is 7.9% (active); in assay [2], 22.6%; in assay [3], 50.9%; in [4] it was 34.5%; in [5] it was 11.6%; in [6], 4.34% (active). Also, the growth was 24.4% in [7], 44.6% in assay [8], 4.52% (active) in assay [9] and 6.81% (active) in [10].
Consider `CCCCCCN(CCCCCC)CC(O)c1ccc2c3c(cccc13)CC2` (stereo not given), for which the growth in [1] is 46.2%; in assay [2] it was 71.7%; in assay [3] it was 72.9%; in assay [4], 67.2%; in [5], 76.4%; in assay [6], 49.4%. The growth is 70% in assay [7], 67.9% in [8], 28.2% in assay [9] and 44.2% in assay [10].
Regarding `COc1cccc(NC(=O)c2sc3nc4c(cc3c2N)C(O)CCC4)c1` (stereo not given), the growth was 7.8% (active) in assay [1]; 81.3% in assay [2]; 23.9% in [3]; -0.406% (active) in [4]; 30.6% in [5]; 5.44% (active) in assay [6]. Also, the growth in assay [7] was -17.6% (active); in [8], 55%; in assay [9], 11.8%; in [10], 19.4%.
On to `CN(C)CCCn1c(=O)c2ccccc2c2cnc3[nH]ccc3c21`, for which the growth in assay [1] was -10.9% (active); in [2] it was -25.1% (active); in assay [3], -11.2% (active); in assay [4] it was 5.57% (active); in [5], 21.1%; in assay [6], 12.4%. In addition, the growth in assay [7] was 30.3%; in assay [8] it was -20.6% (active); in [9], -6.79% (active); in assay [10], 10.5%.
In the case of `COc1cc(-c2cc(/C=C/C(=O)c3ccc(N)cc3)[nH]n2)cc(OC)c1OC`, the growth was 10.9% in assay [1]; 58.3% in assay [2]; -2.03% (active) in assay [3]; -23.2% (active) in [4]; -9.2% (active) in assay [5]; 22.9% in [6]. Further, the growth is -64.1% (active) in assay [7], 29.2% in assay [8], 34.8% in assay [9] and -22.3% (active) in assay [10].
For the compound `COc1ccc(-c2csc(NC(=O)CSc3nc(C)c(-c4ccccc4)n3Nc3ccccc3)n2)cc1`, the growth was 24.8% in assay [1]; 60.4% in [2]; 65.8% in assay [3]; 63.9% in assay [4]; 44.7% in assay [5]; -9.42% (active) in assay [6]. Further, the growth in [7] is 72.7%; in assay [8], 89.3%; in [9], 50.4%; in [10], 44.2%.
Regarding `CC(=O)CSC(C)=O`, the growth was 106% in assay [1]; 89.6% in assay [2]; 99.7% in [3]; 109% in assay [4]; 105% in [5]; 91.8% in assay [6]. Further, the growth is 95.2% in [7], 100% in assay [8], 103% in assay [9] and 103% in [10].
Take `COc1ccc(-c2ccc(-c3ccc(C(=N)N)cn3)o2)cc1`: the growth in assay [1] was 24.7%; in assay [2] it was 39.4%; in [3] it was 47.4%; in [4], 85.7%; in assay [5], 81.2%; in assay [6], 68.7%. Besides, the growth in assay [7] is 79.7%; in assay [8] it was 62.8%; in assay [9], 75.3%; in [10] it was 59.8%.
As for `CCCC(F)C(=O)O` (stereo not given), the growth was 97.6% in assay [1]; 103% in assay [2]; 111% in assay [3]; 117% in assay [4]; 107% in assay [5]; 83.5% in assay [6]. Also, the growth in [7] is 102%; in [8], 92.2%; in assay [9], 97.5%; in assay [10], 100%.
Consider `O=S(=O)(NCCCNc1nccc(-c2c(-c3ccc(F)cc3)nc3sccn23)n1)c1ccc2ccccc2c1`, for which the growth in assay [1] is 3.75% (active); in assay [2], 50.3%; in [3], 34.9%; in assay [4], 66.7%; in [5] it was 40.3%; in assay [6], 43.7%. For the same compound, the growth in assay [7] was 85.3%; in assay [8], 56.8%; in assay [9], 47.7%; in assay [10], 35.1%.
Take `COc1ccc(-c2nn(-c3cccc(NC(=O)c4ccc(Cl)c(Cl)c4)c3)cc2-c2ccncc2)cc1Cl`: the growth in assay [1] is 36.3%; in assay [2], 58.4%; in assay [3], 78%; in assay [4], 65.9%; in assay [5] it was 89.8%; in assay [6], 65%. Besides, the growth in assay [7] was 72.2%; in [8], 86.9%; in assay [9] it was 75.6%; in assay [10] it was 75.2%.
In the case of `CCCCC/C=C/C(=O)CCc1ccc(O)c(OC)c1`, the growth in assay [1] was 59.9%; in assay [2], 23%; in [3], 79.3%; in assay [4] it was 74.6%; in [5] it was 86.9%; in assay [6], 96.4%. For the same compound, the growth in [7] is 90.1%; in assay [8], 91.9%; in [9], 80.7%; in [10], 88.2%.

The values are drawn from PubChem BioAssay (NCI).
